Experimental data as given in PubChem BioAssay AID1671188 (National Center for Advancing Translational Sciences (NCATS), 2021).
“And” between values parts separate entries of the source, which are not always exact repeats. Equal values may be shown once. Screen size: about 100,000 compounds; about 250 (0.25%) were called active. Roughly 7% stayed inconclusive and do not appear here. Calls follow the shape of the dose curve; as a rule, active = well fitted inhibition curve with a large enough effect; inconclusive = small, poorly fitted or top-dose-only effect; inactive = flat fitted curve, though single readings scatter. The entries come from a sample that favours actives as a whole.

target: Alanine aminotransferase 2 (Homo sapiens) (UniProt Q8TD30); experiment: Primary qHTS assay for inhibitors of Glutamate pyruvate transaminase 2 (GPT2); details: Recombinant GPT2, coupled pyruvate oxidase/HRP Amplex Red fluorescence; series mostly up to 57.7 µM; activity change, negative = inhibition: at the top concentration; also: nearly all actives have a fitted effect of over 60% in size
Sequence (Q8TD30 whole entry, looked up): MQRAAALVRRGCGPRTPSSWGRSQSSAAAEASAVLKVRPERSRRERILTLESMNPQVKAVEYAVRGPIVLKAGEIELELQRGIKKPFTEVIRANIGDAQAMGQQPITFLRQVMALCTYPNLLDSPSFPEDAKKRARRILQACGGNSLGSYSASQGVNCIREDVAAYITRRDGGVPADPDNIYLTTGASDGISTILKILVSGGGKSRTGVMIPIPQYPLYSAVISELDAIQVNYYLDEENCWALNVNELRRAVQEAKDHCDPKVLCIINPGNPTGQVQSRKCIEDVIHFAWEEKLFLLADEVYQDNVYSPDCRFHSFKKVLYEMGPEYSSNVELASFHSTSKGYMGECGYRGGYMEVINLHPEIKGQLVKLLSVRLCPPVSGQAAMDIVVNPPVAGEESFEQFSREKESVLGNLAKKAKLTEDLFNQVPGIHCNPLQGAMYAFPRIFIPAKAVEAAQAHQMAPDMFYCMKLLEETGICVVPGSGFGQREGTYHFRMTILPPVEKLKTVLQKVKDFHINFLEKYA
Procedure: Assay Provider: Zhenghe John Wang Ph.D.
Case Western Reserve University, Cleveland OH
Glutamate pyruvate transaminase 2 (GPT2) catalyzes the reversible transamination of glutamate and pyruvate to provide a-ketoglutarate and alanine. We have optimized an assay for GPT2 enzymatic activity that couples pyruvate formation to detection of fluorescence using an established pyruvate oxidase/horseradish peroxidase / Amplex Red system.
Screening conditions were 250uM a-KG, 2mM L-alanine, and 10ng/uL GPT2 in […] of solution; 10uL of Amplex reaction mix (outlined below) were added so that final concentrations of Amplex reagents in 50uL were 0.2mM ThPP, 0.2U/mL PO and HRP, and 50uM Amplex.
NOTE: The volume of GPT2 in the system depends on the activity of it. The activity is different every batch. You need to test the activity before the assay. For full plate assay with automation, plate 20uL of GPT2 buffer to pin into, then add 10uL of GPT2 dilution followed immediately by 10uL of substrate dilution. 2 Columns of the plate were devoted to GPT2 buffer ([…] PH7.5, 0.0001% Tween) + 50uM AOA (known GPT2 inhibitor) to serve as a positive control. Complete the assay as normal. Amplex-red buffer: […] PH7.5, 1 mM EDTA, 1 mM MgCl2.
1. Combine a-KG and L-alanine at desired concentrations and incubate for at least 10 minutes at 37C. Stocks of L-alanine and a-KG are diluted in distilled water. However, the stocks were diluted in GPT2 buffer for the assay.
2. Prepare GPT2 dilution at the desired concentration in GPT2 buffer.
3. Plate 40uL of GPT2 dilution with 40uL of substrate dilution and let incubate for 30 minutes at room temperature.
4. Add 20uL of Amplex reaction mix prepared as follows: 1.5uL 200U/mL Horseradish Peroxidase, 200mM Thiamine Pyrophosphate, 200U/mL Pyruvate Oxidase; 7.5uL 10mM Amplex Red; 288uL Amplex Buffer.
5. Incubate for 30 minutes at room temperature in the dark, then image using AM_Amplex_Fluorescence on plate reader nearest the window.
% is scaled to controls: 0 for no effect and ±100 for the full control effect; potency is read from the fitted curve at half-maximal effect.

Row | Compound | outcome | activity change, negative = inhibition | Potency
1 | Cn1cc(CN2CCCN(C(=O)c3ccco3)CC2)c(-c2ccc(C3CCCCC3)cc2)n1 |  | -7.7% (inactive) | 
2 | Cc1noc(C)c1-c1cc2c(cc(C)n2C)c(NCCCn2ccnc2)n1 |  | -9.58% [at 88.5 µM] (inactive) | 
3 | CC(NC(=O)c1ccc(C(C)(C)C)cc1)C(=O)N1CCN(c2ccccn2)CC1 (stereo not drawn) |  | -5.47% (inactive) | 
4 | COc1ccc(CN2CCN(c3nc4ccccc4o3)CC2CCO)cc1C (stereo not drawn) |  | -2.15% [at 11.5 µM] (inactive) | 
5 | CCc1cccc2c(C(CC(=O)NCC(C)C)c3ccccc3OC)c[nH]c12 (stereo not drawn) | inactive |  | 
6 | Cc1nc(C)c(C)c(N2CCCC(c3nccn3Cc3ccccc3)C2)n1 (stereo not drawn) |  | 1.46% (inactive) | 
7 | COc1ccc(CN2CCn3c(nn(-c4ccncc4)c3=O)C2)cc1 | inactive |  | 
8 | COCc1cc(=O)n(CC(=O)Nc2cc(C)cc(C)c2)c(N2CCOCC2)n1 | inactive |  | 
9 | Cc1cc2nc3n(c(=O)c2n1CC(=O)Nc1ccc2c(c1)OCO2)CCCCC3 |  |  | inactive
10 | CCOC(=O)C1CCN(C(=O)c2ccc3nnc(Cc4ccc(Cl)cc4)n3c2)CC1 |  | 4.47% (inactive) | 
11 | CNC(=O)c1ccccc1Nc1nc(Nc2ccc3c(c2OC)CCC[C@@H](N2CCN(CCO)CC2)C3)ncc1Cl |  | 2.02% (inactive) | 
12 | CCC(=O)Nc1cc(-c2ccccn2)nn1-c1ccccc1 | inactive [at 88.5 µM] |  | 
13 | CN1CCN(C(=O)c2ccc3oc(-c4ccncc4Cl)nc3c2)CC1 |  | 0.757% (inactive) | 
14 | O=C(NCc1ccncc1)c1ccc(CN2C(=O)NC3(CCS(=O)(=O)CC3)C2=O)cc1 | inactive |  | 
15 | COc1cccc(CN2C(=O)OC3(CCN(C(=O)C4CCC(OC)CC4)CC3)C2(C)c2cccnc2)c1 (stereo not drawn) |  | -4.1% (inactive) | 
16 | CCC(C)Oc1ccccc1CN1CCC(CO)(CN2CCCC2)CC1 (stereo not drawn) |  | -20.3% (inactive) | 
17 | O=C(NCc1ccc(Cl)nc1)c1c[nH]c2cccnc12 |  | 4.28% [at 88.5 µM] (inactive) | 
18 | CC(C)c1ccc(CNC(=O)CN2CCCc3nc(C4CC4)ncc3C2=O)cc1 | inactive |  | 
19 | COc1cccc(-c2ccc(CN3CCCC3C(=O)NCc3ccccc3Cl)cc2)c1 (stereo not drawn) |  | 2.51% (inactive) | 
20 | c1ccc2c(c1)CNC1(CCN(Cc3cccc4ccccc34)CC1)CO2 | inactive |  | 
21 | O=C(C1COc2ccccc2O1)N1CCc2c(nc3cc(-c4ccccc4)[nH]n3c2=O)C1 (stereo not drawn) |  | -6.07% (inactive) | 
22 | O=C1NCCCCCCN(C(=O)c2cccs2)[C@H]2C[C@H](c3nc(Cc4ccccc4)no3)C[C@@H]12 | inactive |  | 
23 | NC(=O)c1cccc(-c2ncc3c(n2)OCCN(CC2CC2)C3=O)c1 | inactive [at 88.5 µM] |  | 
24 | C=CCn1cc2c3c(cccc31)[C@H](CC(C)C)N[C@H](C(=O)NCC1CC1)C2 |  | -3.39% [at 88.5 µM] (inactive) | 

Row | Compound | outcome | activity change, negative = inhibition | Potency
25 | CCC1=C(C(=O)OC)C(c2cccc(OC)c2)N2C(CC(=O)N3CCOCC3)=CSC2=N1 (stereo not drawn) | inactive |  | 
26 | CC(=O)N[C@H]1CN(c2cncc(C(=O)N3CCCC3)n2)C[C@@H]1C1CC1 | inactive |  | 
27 | COCCC1(CO)CCCN(C(=O)c2ccc(S(N)(=O)=O)cc2)C1 (stereo not drawn) |  | 4.37% (inactive) | 
28 | CN1CCC(N2CCC[C@H]2c2nc(-c3ccc(OC4CCCCC4)nc3)no2)CC1 |  | 1.89% [at 88.5 µM] (inactive) | 
29 | CN(C)CCNC(=O)c1cccnc1OC1CCNCC1 | inactive |  | 
30 | COc1cccc(-c2ccc(C(=O)N3CCC(NC(=O)c4ccccc4OC)CC3)cc2)c1 |  | -18.1% (inactive) | 
31 | O=[S+]([O-])(c1cccs1)N1CCN(c2nccc(Nc3ccccc3F)n2)CC1 |  | 4.45% (inactive) | 
32 | CC(=O)N1C[C@@H]2CCCN3CCC[C@@H]([C@H]23)[C@H]1CCCC(=O)N1CCN(C2CCN(C)CC2)CC1 | inactive |  | 
33 | Cc1ccccc1CN1CCc2ncc(C(=O)NCCOc3ccccc3)n2CC1 | inactive [at 88.5 µM] |  | 
34 | COc1cccc(CN(C)C2CCc3nn(C)c(=O)n3CC2)n1 (stereo not drawn) | inactive |  | 
35 | Cc1cc(N)n(CC(=O)N[C@@H]2COCC[C@H]2Oc2ccc(C(N)=O)cc2)n1 |  | 2.4% (inactive) | 
36 | CNCC(O)c1ccc(O)c(O)c1 (stereo not drawn) |  |  | 6.31 µM (active)
37 | CN1CCN(C(C)(CN)c2ccccn2)CC1 (stereo not drawn) |  | -8.19% [at 88.5 µM] (inactive) | 
38 | CN(Cc1ccsc1)Cc1nc(C(c2ccccc2)c2ccccc2)no1 | inactive |  | 
39 | COCC(=O)N1CCC(N2C[C@H](OC)[C@@H]2c2ccncc2)CC1 | inactive |  | 
40 | Cc1noc(C)c1[S+](=O)([O-])NC1CCN(Cc2ccc(-c3ccsc3)cc2)C1 (stereo not drawn) | inactive |  | 
41 | CN(CC1CCOCC1)C(=O)Nc1ccc(Cl)cc1 | inactive |  | 
42 | Cc1ccc(C)c(CN2C(=O)NC3(CCCN(C(=O)c4ccc(C)c(F)c4)C3)C2=O)c1 (stereo not drawn) | inactive |  | 
43 | O=C(Cn1nc2c(cc1=O)CCCC2)NCCn1ccc2ccc(Cl)cc21 |  | 3.99% (inactive) | 
44 | NC1(C(=O)NCCC2CCCN(Cc3ccc4occc4c3)C2)CC1 (stereo not drawn) |  | -9.89% (inactive) | 
45 | COCCN1C(=O)CCC2(CNC(=O)c3ccncc3)CCC=C12 (stereo not drawn) | inactive |  | 
46 | CNC(=O)c1ccccc1Nc1nc(Nc2ccc(N3CCOCC3)cc2OC)ncc1Cl |  |  | 10.9 µM (active) and 7.08 µM (active)
47 | OCC1(CN2CCCC2)CCN(Cc2ccc(OC(F)(F)F)cc2)CC1 |  | -6.92% (inactive) | 
48 | CC(C)c1ccc(CN2CCC3(CC2)COCCN3C(=O)c2ccc3[nH]ncc3c2)cc1 |  | -10.3% [at 88.5 µM] (inactive) | 
